The supplement of paper PMC6522484
Structures can show the parent of a compound that is named as a salt. ± gives the standard deviation of the averaged measurements.

Assays:
DLD1 [1] = assay: cell viability (CellTiter-Glo) relative to plate median (fraction of plate median); higher = more viable cells; details: 10 µM, treatment time 24 h
Outline: (§1)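 Each value averages two independent replicates in which the well signal was normalised to the plate median (webcellHTS2, additive, without log transformation). The signal was firefly luciferase or CellTiterGlo luminescence, read on parallel plates with a Tecan F500. The cells were colorectal cancer lines with stable lentiviral TCF/Wnt firefly luciferase reporters in 384-well plates, dosed 24 h after seeding with kinase inhibitor library compounds at a final 10 µM for 24 h.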

HCT116 [2] = assay: as above; details: 10 µM; treatment time 24 h; reporter: TCF4/Wnt
Outline: as §1

SW480 [3] = assay: as above; details: 10 µM; treatment time 24 h; reporter: 7TFP
Outline: as §1

DLD1 [4] = assay: TCF/Wnt firefly luciferase reporter signal relative to plate median (fraction of plate median); higher = higher Wnt reporter signal; details: 10 µM, treatment time 24 h
Outline: as §1

HCT116 [5] = assay: as above; details: 10 µM; treatment time 24 h; reporter: TCF4/Wnt
Outline: as §1

SW480 [6] = assay: as above; details: 10 µM; treatment time 24 h; reporter: 7TFP
Outline: as §1

SMILES	cell viability (DLD1 [1]; reporter: 7TFP)	cell viability (DLD1 [1]; reporter: TCF4/Wnt)	cell viability (HCT116 [2])	cell viability (SW480 [3])	TCF/Wnt firefly luciferase reporter signal (DLD1 [4]; reporter: 7TFP)	TCF/Wnt firefly luciferase reporter signal (DLD1 [4]; reporter: TCF4/Wnt)	TCF/Wnt firefly luciferase reporter signal (HCT116 [5])	TCF/Wnt firefly luciferase reporter signal (SW480 [6])
Cc1csc(-c2nnc(Nc3ccc(Oc4ncccc4-c4ccnc(N)n4)cc3)c3ccccc23)c1	0.943 ± 0.042	1.03 ± 0.035	1.16 ± 0.071	1.03 ± 0.059	1.08 ± 0.11	0.866 ± 0.13	1.75 ± 0.14	0.983 ± 0.067
CC(=O)Nc1cccc(-n2c(=O)n(C3CC3)c(=O)c3c(Nc4ccc(I)cc4F)n(C)c(=O)c(C)c32)c1	1.33 ± 0.057	1.29 ± 0.13	0.9995 ± 0.00071	1.19 ± 0.042	1.09 ± 0.52	1.39 ± 0.54	1.32 ± 0.58	2.02 ± 0.042
Cc1cc(C)c(/C=C2\C(=O)Nc3ccccc32)[nH]1 [Semaxanib (SU5416)]	0.951 ± 0.016	1.02 ± 0.038	1.2 ± 0.071	0.879 ± 0.028	1.47 ± 0.021	1.335 ± 0.0071	0.91 ± 0.11	1.04 ± 0.021
C#Cc1cccc(Nc2ncnc3cc(OCCOC)c(OCCOC)cc23)c1 [Erlotinib HCl]	1.035 ± 0.0071	0.934 ± 0.034	1.14 ± 0.078	1 ± 0.013	0.888 ± 0.023	0.73 ± 0.0057	0.729 ± 0.4	0.868 ± 0.3
C[C@H](NC(=O)/C(C#N)=C/c1cccc(Br)n1)c1ccccc1	0.579 ± 0.082	0.529 ± 0.0085	0.183 ± 0.0028	0.899 ± 0.0057	0.041 ± 0.011	0.057 ± 0.015	0.0323 ± 0.02	0.0234 ± 0.012
CO[C@H]1C[C@@H]2CC[C@@H](C)[C@@](O)(O2)C(=O)C(=O)N2CCCC[C@H]2C(=O)O[C@H]([C@H](C)C[C@@H]2CC[C@@H](OCCO)[C@H](OC)C2)CC(=O)[C@H](C)/C=C(\C)[C@@H](O)[C@@H](OC)C(=O)[C@H](C)C[C@H](C)/C=C/C=C/C=C/1C [Everolimus (RAD001)]	1.04 ± 0.11	1.02 ± 0.028	0.974 ± 0.094	1.26 ± 0.028	0.893 ± 0.091	1.05 ± 0.14	0.951 ± 0.15	1.42 ± 0.057
O=C(c1ccc(/C=C/c2n[nH]c3ccccc23)cc1)N1CCNCC1	1.16 ± 0.021	1.14 ± 0.071	0.944 ± 0.093	1.09 ± 0.035	1.26 ± 0.6	1.46 ± 0.65	1.45 ± 0.45	1.53 ± 0.2
O=c1sn(-c2cccc3ccccc23)c(=O)n1Cc1ccccc1 [Tideglusib]	1.03 ± 0.081	0.9475 ± 0.005	1.03 ± 0.067	0.946 ± 0.0099	1.32 ± 0.035	1.17	1.285 ± 0.0071	1.11 ± 0.064
COCC(=O)NC/C=C/c1ccc2ncnc(Nc3ccc(Oc4ccc(C)nc4)c(C)c3)c2c1	0.964 ± 0.14	1.035 ± 0.0071	1.06 ± 0.014	0.952 ± 0.059	1.18 ± 0.064	1.19 ± 0.17	0.786 ± 0.27	0.927 ± 0.43
O=C(O)c1ccc2c(c1)nc(Nc1cccc(Cl)c1)c1ccncc12 [cx-4945 (Silmitasertib)]	1 ± 0.057	0.955 ± 0.079	0.839 ± 0.042	1 ± 0.092	0.508 ± 0.15	0.651 ± 0.2	0.627 ± 0.36	0.612 ± 0.1
CN(C)CCOc1ccc(-c2nc(-c3ccncc3)c(-c3ccc4c(c3)CC/C4=N\O)[nH]2)cc1	1.04 ± 0.071	1.14 ± 0.064	1.2 ± 0.11	1.11 ± 0.071	1.3 ± 0.092	1.28 ± 0.042	1.19 ± 0.24	1.27 ± 0.33
COc1cc2c(Oc3ccc(NC(=O)C4(C(=O)Nc5ccc(F)cc5)CC4)cc3F)ccnc2cc1OCCCN1CCOCC1	0.845 ± 0.044	0.875 ± 0.042	0.845 ± 0.12	1.03 ± 0.13	0.794 ± 0.15	0.568 ± 0.054	1.2 ± 0.28	0.838 ± 0.4
CN1CC[C@H](c2c(O)cc(O)c3c(=O)cc(-c4ccccc4Cl)oc23)[C@H](O)C1 [Flavopiridol hydrochloride]	1.27 ± 0.2	1.24 ± 0.092	0.865 ± 0.29	1.36 ± 0.11	0.393 ± 0.14	0.227 ± 0.069	0.196 ± 0.047	0.869 ± 0.0099
C=CC(=O)Nc1cccc(Oc2nc(Nc3ccc(N4CCN(C)CC4)cc3OC)ncc2Cl)c1	1.24 ± 0.014	1.08 ± 0.042	1.14 ± 0.05	0.922 ± 0.064	1.16 ± 0.078	1.05 ± 0.05	0.722 ± 0.55	0.71 ± 0.31
CN1CCN(c2ccc3nc(-c4c(N)c5c(F)cccc5[nH]c4=O)[nH]c3c2)CC1 [Dovitinib (TKI-258)]	0.901 ± 0.18	0.908 ± 0.033	0.748 ± 0.27	1.02 ± 0.11	1.26 ± 0.23	1.3 ± 0.092	0.97 ± 0.042	1.39 ± 0.6
NC(=O)c1ccc(N(C(N)=O)c2c(F)cccc2F)nc1-c1ccc(F)cc1F	0.966 ± 0.016	1.045 ± 0.0071	1.13 ± 0.085	0.91 ± 0.025	0.904 ± 0.019	0.756 ± 0.0014	0.921 ± 0.071	0.752 ± 0.08
CC(C)NC[C@@H](C(=O)N1CCN(c2ncnc3c2[C@H](C)C[C@H]3O)CC1)c1ccc(Cl)cc1	0.947 ± 0.031	1.1 ± 0.021	0.917 ± 0.0092	1.04 ± 0.042	0.922 ± 0.029	0.951 ± 0.31	1.08 ± 0.27	0.999 ± 0.016
CNC(=O)c1ccc(C)c(-n2c(C)cc(OCc3ccc(F)cc3F)c(Br)c2=O)c1	1.07 ± 0.057	1.015 ± 0.0071	1.05 ± 0.035	0.868 ± 0.047	1.17 ± 0.24	1.02 ± 0.061	0.81 ± 0.046	1.02 ± 0.11
C=CC(=O)Nc1cc2c(Nc3ccc(F)c(Cl)c3)ncnc2cc1OCCCN1CCOCC1 [CI-1033 (Canertinib)]	0.868 ± 0.016	0.854 ± 0.068	0.968 ± 0.059	1.03 ± 0.035	0.353 ± 0.013	0.601 ± 0.096	1 ± 0.19	0.771 ± 0.32
COc1ccc(COc2cc3oc(=O)c4cc(C(C)O)ccc4c3cc2OC)cc1 (stereo not drawn) [Palomid 529]	1.08 ± 0.028	1.09 ± 0.021	1.12 ± 0.092	0.877 ± 0.044	1.1 ± 0.021	1.16 ± 0.099	1.2 ± 0.37	1.07 ± 0.099
C=CC(=O)Nc1cccc(Sc2nc(Nc3ccc(N4CCN(C)CC4)cc3)ncc2Cl)c1	1.1 ± 0.035	1.02 ± 0.15	1.02	1.195 ± 0.0071	1.79 ± 0.25	1.15 ± 0.22	1.64 ± 0.67	1.32 ± 0.58
